Test results from PubChem BioAssay AID624330 (Southern Research Specialized Biocontainment Screening …, 2012).
Hit rate of the full screen: of about 340,000 compounds, about 2,100 (0.62%) were called active.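 How the source made its calls: active means first-screen hits whose inhibition reached a set limit at any dose in the follow-up dose series; inconclusive means inhibition above the set first-screen limit but never retested; inactive means the rest.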 A selection follows. Measured potencies and affinities stand elsewhere.

Molecular target: Rac GTPase-activating protein 1 (Homo sapiens) (UniProt Q9H0H5)
Test: blockers of MgcRacGAP-driven Rac1 GTP hydrolysis – biochemical, ADP Hunter fluorescence, primary and confirmatory, confirmation (AID 624330);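 further: fluorescence reports GDP produced by GAP-driven GTP hydrolysis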
Conditions: MgcRacGAP-stimulated Rac1 GTP hydrolysis, at 30 µM, hits give high values, GST-tagged Rac1 F28L mutant substrate

Rac GTPase-activating protein 1 (Homo sapiens), sequence (Q9H0H5 whole entry, looked up): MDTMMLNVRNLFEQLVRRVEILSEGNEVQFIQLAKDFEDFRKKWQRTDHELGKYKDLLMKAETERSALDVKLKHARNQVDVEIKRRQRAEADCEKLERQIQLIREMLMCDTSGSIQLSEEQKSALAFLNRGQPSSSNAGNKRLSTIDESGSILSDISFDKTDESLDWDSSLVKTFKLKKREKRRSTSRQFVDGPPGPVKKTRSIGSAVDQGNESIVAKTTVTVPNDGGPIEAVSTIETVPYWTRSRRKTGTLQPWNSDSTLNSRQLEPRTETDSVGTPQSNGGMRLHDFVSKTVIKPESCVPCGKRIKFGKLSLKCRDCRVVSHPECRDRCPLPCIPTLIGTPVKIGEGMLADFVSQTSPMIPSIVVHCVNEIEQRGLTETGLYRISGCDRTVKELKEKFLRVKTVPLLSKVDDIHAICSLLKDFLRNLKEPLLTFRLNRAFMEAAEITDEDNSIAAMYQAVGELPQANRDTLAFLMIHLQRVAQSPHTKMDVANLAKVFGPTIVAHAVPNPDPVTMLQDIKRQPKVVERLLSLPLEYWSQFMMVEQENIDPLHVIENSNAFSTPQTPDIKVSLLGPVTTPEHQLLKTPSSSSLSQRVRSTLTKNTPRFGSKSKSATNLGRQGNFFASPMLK

inhibition, inactive:
Cc1sc2ncn(CC(=O)N3CCN(c4ccccc4F)CC3)c(=O)c2c1S(=O)(=O)N1CCOCC1 2.91%
COc1cc(NC(N)=S)c(OC)cc1Cl 10.5%
Cc1ccc2c(N)c(C)ccc2c1 12.7%
Cc1cc(Cc2ccc(N)c(C)c2)ccc1N 4.21%
COc1cc(Br)c(Br)cc1N -1.7%
COc1cc([N+](=O)[O-])ccc1N 0.84%
COc1ccc(-c2nnc(N)s2)cc1OC 5.29%
Cc1cc([N+](=O)[O-])ccc1N -7.8%
Cc1ccc(C)c(N)c1 6.49%
O=C(CSc1nccc(=O)[nH]1)NN(c1ccccc1)c1ccccc1 11.2%
O=C(NCC(c1ccco1)N1CCN(c2ccccc2)CC1)C(=O)NC1CCCC1 (stereo not given) 4.87%
CCCCCN(C(=O)CCC(=O)OCc1cccc(C)c1)c1c(N)n(CCCC)c(=O)[nH]c1=O 5.1%
O=C(CSc1nnc(COc2ccccc2)n1-c1ccccc1)c1cccs1 15.1%
CCOC(=O)c1nc(C)nc(Sc2n[nH]c(-c3ccccc3)n2)c1C 9.53%
C/C(=N/OCC(=O)Nc1ccccc1)c1cccs1 6.14%
CCCCc1ccc(NC(=O)CN(C)CC(=O)Nc2ccccc2Cl)cc1 11.5%
O=c1cc(-c2ccc(Cl)c(Cl)c2)[nH][nH]1 8.61%
CCCCC(=O)N1C/C=C\C(c2ccc(OC)cc2)N(Cc2ccc(F)cc2)C(=O)C1 (stereo not given) 8.3%
COc1ccc(/C=N/Nc2ncc(C(F)(F)F)cc2Cl)cc1OC -7.93%
COc1cc(/C=N/Nc2ccc(C(F)(F)F)cn2)cc(OC)c1O 13%
O=[N+]([O-])c1ccc(NN=Cc2ccc(O)cc2O)nc1 24.6%
O=C(O)c1ccc(/C=N/Nc2ccc(C(F)(F)F)cn2)cc1 13.8%
FC(F)(F)c1ccc(N/N=C/c2cccnc2)nc1 4.55%
Cc1ncc(CO)c(/C=N/Nc2ccc(C(F)(F)F)cn2)c1O 61.5%
Cc1cccc(C(CC(=O)O)NC(=O)C(F)(F)F)c1 (stereo not given) 2.11%
C=CCN(CC=C)CCCOc1ccc(C)cc1OC 14.4%
Cc1ccc(NS(=O)(=O)c2ccc3c(c2)NC(=O)C(C)C(=O)N3)cc1C (stereo not given) -6.55%
CCC(Oc1ccccc1C)C(=O)N1CCCN(C)CC1 (stereo not given) 3.47%
COc1cc(-c2nc3ccccn3c2/N=C/c2cccc(OC)c2O)ccc1O 10.6%
COc1cc(-c2nc3cccc(C)n3c2NCC2CCCO2)ccc1O (stereo not given) -43.9%
COc1ccc(OC)c(/C=N/c2c(-c3ccc(O)c(OC)c3)nc3ccccn23)c1 4.63%
CCOc1cc(-c2nc3ccccn3c2NCC2CCCO2)ccc1O (stereo not given) -4.32%
Cc1cccc(C)c1Nc1c(-c2ccc(N3CCOCC3)cc2)nc2cnccn12 13.6%
Cc1ccc2nc(-c3ccccc3O)c(Nc3ccc4c(c3)OCCO4)n2c1 11.2%
COc1cc(-c2nc3cnccn3c2NC(C)(C)CC(C)(C)C)ccc1O 17%
COc1cc(-c2nc3cnccn3c2Nc2ccc3c(c2)OCCO3)ccc1O 15.7%
O=C1CC2(CCCC2)C(=O)N1c1ccc(S(=O)(=O)NCC2CC2)cc1Cl 5.71%
COc1ccc(OCc2nnc(SC3CCOC3=O)n2-c2ccccc2)cc1 (stereo not given) 11.2%
c1nnc(-c2ccc3c(c2)OCO3)o1 12.3%
CC(C)(C)C(=O)NCc1ccc(C(=O)CSc2nnc(C3CC3)n2C2CC2)s1 8.51%
C[C@]12C(=O)N(c3cccc(Cl)c3)C(=O)N1[C@@H]1c3ccccc3OC[C@@H]1[C@H]2c1ccccc1 6.88%
CCOC(=O)Cc1csc(SCC(=O)NC2CCS(=O)(=O)C2)n1 (stereo not given) 0.45%
Cc1cc(-c2ccc(Cl)cc2)n2nc(N)nc2n1 8.73%
COc1ccc(C/C(N)=N/OC(C)=O)cc1OC 7.14%
COc1cc(-c2nc3cnccn3c2Nc2ccc(C(C)C)cc2)ccc1O 21.9%
COc1cc(-c2nc3cnccn3c2Nc2ccccc2)ccc1O 30.3%
CCOC(=O)C(C)Sc1nc(-c2ccccc2)nc2ccccc12 (stereo not given) -2.03%
ON=C1CCCC2CCCCC12 (stereo not given) -2.9%
CC(C)CC(=O)NC(c1ccccc1)c1c(O)ccc2ccccc12 (stereo not given) 7.84%
CC(C)CNC(=O)CC(c1ccccc1)c1c(O)ccc2ccccc12 (stereo not given) 10.5%
CN(Cc1ccccc1F)C(=O)CN1c2cccc3cccc(c23)S1(=O)=O 6.24%
COc1cccc(CNC(=O)CCS(=O)(=O)c2ccc3c(c2)NC(=O)CO3)c1 12.4%
CCCn1c(SCC(=O)NNC(=O)c2ccccc2)nnc1-c1cccnc1 12.3%
COc1ccc2cc(C(=O)Nc3ccc(Cl)cc3)sc(=O)c2c1OC 7.43%
O=C(NCCO)c1cc2ccccc2c(=O)s1 6.83%
COc1ccc2cc(C(=O)Nc3ccc(F)cc3)sc(=O)c2c1OC 0.7%
O=C(Nc1ccccc1)c1cc2ccccc2c(=O)s1 -4.83%
CCN1C(=O)[C@H]2[C@H]3CN=C(SCc4ccc(C(=O)OC)cc4)N3[C@@](Cc3ccccc3)(C(=O)OC)[C@H]2C1=O 11.1%
COC(=O)C(Cc1c[nH]c2ccccc12)NC(=O)c1cccc(S(=O)(=O)N2CCCCC2)c1 (stereo not given) 2.63%
CCOC(=O)c1ccc(NC(=O)C(=O)NCC2(c3ccc(OC)cc3)CCOCC2)cc1 15.5%
CC(C(=O)Nc1ccc(Cl)cc1)N1C(=O)NC2(CCCC2)C1=O (stereo not given) 3.21%
CCN(CC(=O)NCc1ccc(F)cc1)C(=O)CN1CCN(c2cc(Cl)ccc2C)CC1 4.22%
CCOc1ccc(N=Cc2ccccc2O)cc1 4.12%
Cc1ccc(N=Cc2ccc(O)cc2O)cc1F 2.37%
CCN(CC)c1ccc(C=Nc2ccc(N(C)C)cc2)c(O)c1 19.7%
Cc1cc(O)c(C=Nc2ccc(N3CCOCC3)cc2)c(C)c1Cl 24.8%
COc1ccc(N=Cc2ccccc2O)cc1 7.18%
O=[N+]([O-])c1cc(Br)c(O)c(C=Nc2ccc(N3CCOCC3)cc2)c1 54.6%
Oc1ccc(N=Nc2cccc(Cl)c2)cc1C=Nc1ccc(N2CCOCC2)cc1 7.02%
Cn1c(O)c(C=Nc2ccc(N3CCOCC3)cc2)c(=O)n(C)c1=S 10.4%
